Results from article PMC5540273 (PLoS ONE, 2017).
Read-outs that look alike come from different tables or passages of the source.

How the values were obtained:
Settings in all cases: n = 1
NEK7 = tested on: NEK7
NEK9 = tested on: NEK9
NIK = tested on: T1, NIK
T1 construct: gene MAP3K14

NIM1 = tested on: T2, NIM1
T2 construct: gene MGC42105

NLK = tested on: NLK
OSR1 = tested on: T3, OSR1
T3 construct: gene OXSR1

PAK1 = tested on: PAK1
PAK2 = tested on: PAK2
PAK3 = tested on: PAK3
PAK4 = tested on: PAK4
[1] = concentration: 1 μM, replicates: in singlicate
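Note: KINOMEscan kinase panel screen.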

Structure (SMILES) | %Inh (NEK7; [1]) [%] | %Inh (NEK9; [1]) [%] | %Inh (NIK; [1]) [%] | %Inh (NIM1; [1]) [%] | %Inh (NLK; [1]) [%] | %Inh (OSR1; [1]) [%] | %Inh (PAK1; [1]) [%] | %Inh (PAK2; [1]) [%] | %Inh (PAK3; [1]) [%] | %Inh (PAK4; [1]) [%] | %Inh (NEK7; 1 µM) [%] | %Inh (NEK9; 1 µM) [%] | %Inh (NIK; 1 µM) [%] | %Inh (NIM1; 1 µM) [%] | %Inh (NLK; 1 µM) [%] | %Inh (OSR1; 1 µM) [%] | %Inh (PAK1; 1 µM) [%] | %Inh (PAK2; 1 µM) [%] | %Inh (PAK3; 1 µM) [%] | %Inh (PAK4; 1 µM) [%]
Cc1ccc(NC(=O)Nc2cccc(Cl)c2)cc1-c1ccc(C(=O)Nc2ccncc2)cc1 [GSK1398468] | 0 | 0 | 2 | 11 | 38 | 12 | 19 | 0 | 0 | 0 | – | – | – | – | – | – | – | – | – | –
Cn1ccc2ncnc(Oc3ccc(NC(=O)Nc4ccccc4)cc3)c21 | 0 | 0 | 6 | 0 | 11 | 0 | 10 | 17 | 40 | 10 | – | – | – | – | – | – | – | – | – | –
Cc1ccc(C(=O)Nc2ccc(Nc3ccnc4cc(-c5ccccn5)ccc34)cc2O)cc1.Cl [GW440146] | 0 | 52 | 11 | 15 | 22 | 1 | 12 | 15 | 14 | 0 | – | – | – | – | – | – | – | – | – | –
COc1ccc(CNC(=O)NC2CCN(c3ccnc(Nc4cc(OC)c(OC)c(OC)c4)n3)C2)cc1 (stereo not drawn) [GSK1379748] | 15 | 15 | 25 | 0 | 17 | 0 | 3 | 0 | 0 | 0 | – | – | – | – | – | – | – | – | – | –
Cc1c(O)cccc1Nc1ccnc2ccc(C(F)(F)F)cc12.Cl [GW466413] | 0 | 0 | 22 | 17 | 0 | 0 | 0 | 0 | 1 | 0 | – | – | – | – | – | – | – | – | – | –
Cc1ccc(NC(=O)Nc2cccc(C(F)(F)F)c2)cc1 [GSK955403] | – | – | – | – | – | – | – | – | – | – | 0 | 0 | 8 | 0 | 15 | 0 | 24 | 5 | 0 | 4
Cc1cc(-c2ccc3c(c2)CC[C@@H](N[C@@H](C)c2ccccc2)C3)cnc1N.Cl [GW412617] | 9 | 0 | 77 | 22 | 0 | 8 | 0 | 16 | 0 | 36 | – | – | – | – | – | – | – | – | – | –
Cl.c1ccc(-c2n[nH]cc2-c2ccnc(-c3ccc(CN4CCOCC4)cc3)c2)nc1 [GW776245] | 0 | 0 | 0 | 0 | 0 | 0 | 6 | 14 | 10 | 16 | – | – | – | – | – | – | – | – | – | –
Cn1cncc1-c1ccc2ncnc(Nc3ccc(OCc4ccccc4)cc3)c2c1 [GW320571] | 0 | 12 | 0 | 19 | 11 | 19 | 0 | 0 | 2 | 0 | – | – | – | – | – | – | – | – | – | –
